# Results published in PubChem BioAssay (NCATS).
# Results filed as inconclusive are left out. Active and inactive are the calls of the source. Unless noted, the call rests on the fitted dose curve; in most records, active means well fitted cell-killing curve with a large enough effect; inconclusive means small, poorly fitted or top-dose-only effect, or effect the other way; inactive means flat fitted curve, though single readings scatter.
# Tested on: not listed separately
# Assay: qHTS drug screen for cell cycle checkpoint inhibitors in PARPi-resistant BRCA-mutant ovarian cancer cell lines. (AID 1963452; calls by dose curve)
# Conditions: PEO1/OlaR viability, CellTiter-Glo luminescence, 96 h; stronger effect = lower value
# In short: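 PEO1, PEO4 and PEO1/OlaR ovarian cancer cells, 600 per well, exposed 96 h at 37C to a dilution series. Viability read by CellTiter-Glo luminescence, normalized to DMSO and empty wells; activity summarized as Z-AUC.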
row,Structure (SMILES),Z-AUC
1,CCC(=O)Nc1cccc(Oc2nc(Nc3ccc(N4CCN(C)CC4)cc3OC)ncc2Cl)c1,-0.15 (inactive)
2,COc1cc2nc(-c3cc(F)ccc3O)nc(N[C@@H]3CNC[C@H]3C(C)(C)O)c2cc1OC,-0.315 (inactive)
3,CC(=O)Nc1ccc(C(=O)Nc2ccccc2N)cc1,-0.302 (inactive)

# Same assay, conditions: PEO1/OlaR viability, CellTiter-Glo luminescence, 96 h; measured here: PEO1 parental Z-AUC; stronger effect = lower value
row,Structure (SMILES),Z-AUC
1,CCC(=O)Nc1cccc(Oc2nc(Nc3ccc(N4CCN(C)CC4)cc3OC)ncc2Cl)c1,0.187
2,COc1cc2nc(-c3cc(F)ccc3O)nc(N[C@@H]3CNC[C@H]3C(C)(C)O)c2cc1OC,-0.378
3,CC(=O)Nc1ccc(C(=O)Nc2ccccc2N)cc1,-0.636

# Same assay, conditions: PEO1/OlaR viability, CellTiter-Glo luminescence, 96 h; measured here: PEO4 Z-AUC; stronger effect = lower value
row,Structure (SMILES),Z-AUC
1,CCC(=O)Nc1cccc(Oc2nc(Nc3ccc(N4CCN(C)CC4)cc3OC)ncc2Cl)c1,0.383
2,COc1cc2nc(-c3cc(F)ccc3O)nc(N[C@@H]3CNC[C@H]3C(C)(C)O)c2cc1OC,-0.09
3,CC(=O)Nc1ccc(C(=O)Nc2ccccc2N)cc1,-0.146

# Tested on: C33A
# Assay: Primary qHTS to identify gynecologic anti-cancer compounds using libraries of approved drugs and bioactive compounds (AID 1345084); further: on the % scale 0 is the no-effect control and ±100 the full control effect; nearly all actives have a fitted effect of over 55% in size
# Conditions: Gynecologic cancer cell panel viability, ATPlite luminescence, 48 h; series mostly up to 57.5 µM; activity change, negative = cytotoxicity: at the top concentration
# In short: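 Luminescence from the ATPlite ATP-monitoring reagent indicates viable cell number; lower signal means cytotoxicity. Cells received compound 16 h after seeding and were exposed for 48 h across five concentrations.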
row,Structure (SMILES),"activity change, negative = cytotoxicity"
1,Nc1ccc(N)c([N+](=O)[O-])c1,-7.55% [at 116 µM] (inactive)
2,CC(C)n1cnc2c(Nc3cccc(Cl)c3)nc(NCCO)nc21,-1.2% (inactive)
3,COc1ccc(-c2c(C)c(C(=O)NN3CCCCC3)nn2-c2ccc(Cl)cc2Cl)cc1,-10.8% (inactive)
4,O=C(CC1NCCC[C@H]1O)Cn1cnc2cc(Br)c(Cl)cc2c1=O (some centres undefined),-0.301% (inactive)
5,Cc1c(C(=O)NCCCO)cnn1-c1nc(-c2cccc(C(F)(F)F)c2)cs1,-1.09% (inactive)
6,COc1cccc(NC[C@@H](O)Cn2c3ccc(Br)cc3c3cc(Br)ccc32)c1,-13.7% (inactive)
7,C[C@@H](O[C@H]1OCCN(Cc2n[nH]nc2CN(C)C)[C@H]1c1ccc(F)cc1)c1cc(C(F)(F)F)cc(C(F)(F)F)c1,-1.8% (inactive)
8,CC[C@H](C)[C@H]1O[C@]2(CC[C@@H]1C)C[C@@H]1C[C@@H](C/C=C(\C)[C@@H](O[C@H]3C[C@H](OC)[C@@H](O[C@H]4C[C@H](OC)[C@@H](O)[C@H](C)O4)[C@H](C)O3)[C@@H](C)/C=C/C=C3\CO[C@@H]4[C@H](O)C(C)=C[C@@H](C(=O)O1)[C@]34O)O2,-4.4% (inactive)
9,CCC(=O)Nc1cccc(Oc2nc(Nc3ccc(N4CCN(C)CC4)cc3OC)ncc2Cl)c1,11.9% (inactive)
10,O=C(Nc1cccc(C(F)(F)F)c1)c1ccccc1NCc1ccncc1,-18.5% (inactive)
11,COc1cc2nc(-c3cc(F)ccc3O)nc(N[C@@H]3CNC[C@H]3C(C)(C)O)c2cc1OC,-19.3% (inactive)
12,Cc1cc(CN)cc(C)c1NC(=O)c1ccc(-c2cc(Cl)ccc2Cl)o1,-0.362% (inactive)
13,c1ccc(-c2cnc(Nc3ccc(OCCN4CCCC4)cc3)s2)cc1,-19.9% (inactive)
14,C=C1C(=O)O[C@@H]2/C=C(/C)CC3C=C(C[C@H](OC(=O)/C(C)=C\C)[C@@H]12)C(=O)O3 (some centres undefined),-10.4% [at 38.5 µM] (inactive)
15,CC1(C)SC2C(NC(=O)[C@H](NC(=O)N3CCNC3=O)c3ccccc3)C(=O)N2C1C(=O)O (some centres undefined),13.4% (inactive)
16,CC1(C)SC2C(NC(=O)[C@H](C(=O)O)c3ccsc3)C(=O)N2C1C(=O)O (some centres undefined),8.45% (inactive)
17,COc1ccc(-c2nc(-c3cc(C(F)(F)F)cc(C(F)(F)F)c3)n(Cc3ccc(C(N)=O)cc3)c2-c2ccc(OC)cc2)cc1,-1.58% (inactive)
18,Fc1ccccc1CNCc1ccc(-c2ccnc3[nH]ccc23)cc1,-28.6% (inactive)
19,CCCCc1nc(C)c(CC(=S)N(C)C)c(=O)n1Cc1ccc(-c2ccccc2-c2nn[nH]n2)cc1,11.8% (inactive)
20,CO[C@@H]1[C@@H](O[C@H]2O[C@@H](C)[C@H](O[C@@H]3C[C@](C)(O)[C@H](O)[C@@H](C)O3)[C@@H](N(C)C)[C@@H]2O)[C@@H](CC=O)C[C@@H](C)[C@@H](O[C@H]2CC[C@H](N(C)C)[C@H](C)O2)/C=C/C=C/C[C@@H](C)OC(=O)C[C@H]1O,0.0359% (inactive)

row,Structure (SMILES),"activity change, negative = cytotoxicity"
1,CNc1nc(-c2ccc3c(N)n[nH]c3c2)cc(N2CC(C(=O)NC3CCCCC3)CCC2C)n1 (centres undefined),-17% (inactive)
2,CNc1cc(OC)c(C(=O)N[C@@H]2CCN(Cc3ccccc3)[C@@H]2C)cc1Cl,3.85% (inactive)
3,CN([C@H]1c2cc(OCCCC(F)(F)F)ccc2OC(C)(C)[C@@H]1O)S(C)(=O)=O,8.28% (inactive)
4,CCOC(=O)CCC(=O)O[C@H]1[C@H](O[C@@H]2[C@@H](C)[C@H](O[C@H]3C[C@@](C)(OC)[C@@H](O)[C@H](C)O3)[C@@H](C)C(=O)O[C@H](CC)[C@@](C)(O)[C@H](O)[C@@H](C)C(=O)[C@H](C)CC2(C)O)O[C@H](C)C[C@@H]1N(C)C (some centres undefined),8.52% (inactive)
5,COc1cc(-c2cc(-c3cccc(O)c3)cnc2N)cc(OC)c1OC,-10.5% (inactive)
6,C=C1C(=O)O[C@@H]2C[C@@H](C)[C@]34C[C@]5(C(=O)O[C@H]6CC(C)=C([C@H](C)CCCO)[C@H](OC(=O)C(C)CC)[C@H]65)[C@@H](C(C)=C3C[C@@H]12)[C@H]4OC(C)=O (some centres undefined),-28.7% [at 25.3 µM] (inactive)
7,CC(=O)Nc1ccc(C(=O)Nc2ccccc2N)cc1,1.28% [at 25.3 µM] (inactive)
8,C[C@H](NC(=O)C(C)(C)Oc1ccc(C(F)(F)F)cn1)[C@@H](Cc1ccc(Cl)cc1)c1cccc(C#N)c1,-5.91% (inactive)
9,CN(C)CC(=O)Nc1ccc2[nH]c(=O)c3ccccc3c2c1,-11.3% (inactive)
10,CC(CCC1(O)OC2CC3C4CC=C5CC(O[C@@H]6O[C@H](CO)[C@@H](O[C@@H]7O[C@H](CO)[C@@H](O)[C@H](O)[C@H]7O)[C@H](O)[C@H]6O[C@@H]6O[C@@H](C)[C@H](O)[C@@H](O)[C@H]6O)CCC5(C)C4CCC3(C)C2C1C)CO[C@@H]1O[C@H](CO)[C@@H](O)[C@H](O)[C@H]1O (some centres undefined),1.45% [at 11.6 µM] (inactive)
11,C[C@@H](CN1CCC(n2c(=O)[nH]c3cc(Cl)ccc32)CC1)NC(=O)c1ccc2ccccc2c1,0.682% (inactive)
12,CC(C)c1ccc(NC(=O)C(c2ccccc2)N(C)C(=O)Cc2c[nH]c3ccccc23)cc1 (centres undefined),-8.38% (inactive)
13,CCCCC(=O)N(Cc1ccc(-c2ccccc2-c2nn[nH]n2)cc1)C(C(=O)O)C(C)C (centres undefined),3.32% (inactive)
14,CCCCc1nc(Cl)c(CO)n1Cc1ccc(-c2ccccc2-c2nnn[nH]2)cc1,1.45% (inactive)
15,COc1ccc2c(c1)CN(C(=O)CCN1CCC(Cc3ccccc3)CC1)CCS2,-5.89% [at 25.3 µM] (inactive)
16,C=C1C(=O)O[C@@H]2[C@H]1[C@H](O)C[C@]1(C)[C@@H](O)CC=C(C)[C@@H]21,-14.4% (inactive)
17,CCNC(=O)[C@@H]1CCCN1C(=O)[C@H](CCCN=C(N)N)NC(=O)[C@H](CC(C)C)NC(=O)[C@@H](CC(C)C)NC(=O)[C@H](Cc1ccc(O)cc1)NC(=O)[C@H](CO)NC(=O)[C@H](Cc1c[nH]c2ccccc12)NC(=O)[C@H](Cc1cnc[nH]1)NC(=O)[C@@H]1CCC(=O)N1,15.9% [at 25.3 µM] (inactive)
18,COc1ccc(C2(CNC(=O)[C@](C)(Cc3c[nH]c4ccccc34)NC(=O)Nc3ccc([N+](=O)[O-])cc3)CCCCC2)nc1,-17.6% (inactive)
19,CCN(CC)Cc1cccc(/C=C/c2nc3ccc(F)cc3c(=O)n2-c2ccccc2Cl)n1,0.368% (inactive)
20,C=C(C(=O)O)C1CC2=C(C)C(=O)CC2C(C)CC1O (centres undefined),-20.5% (inactive)
